From ChEMBL document CHEMBL3988442, “University of Dundee, Small-Polar-MMV Screening Library” (2021) come the findings set out here.

The campaign covered roughly 48,000 compounds. About 13,000 (27%) showed an effect of 50% or more. Some of the results follow.

This assay has as its system Wolbachia pipientis. Nature of the assay: Anti-Wolbachia Cell-Based Screen. The settings on record: 5 µM. The format is functional. Further details: scale not given: in the data most compounds retested in dose-response had high values.
With `O=C1CN(Cc2cn(CC3CCCN(C4CCSCC4)C3)nn2)CCN1` (centres undefined), the “Percent Effect” value is given as -21.26%.
As for `CC(Cn1cccn1)NCc1csc(-c2ccccc2)n1` (centres undefined), the figure is 5.94%; as for `CN(C)c1nc(NCc2ccccc2Cn2cccn2)ncc1F`, 5.014%.
As for `CC(=O)N1CCC(Nc2cc(F)ccc2OCC2CCCO2)CC1` (centres undefined), the “Percent Effect” value amounted to 103.1%.
Under `COc1cccc([C@@H](C)n2ccnc2-c2cc3n(n2)CCNC3)c1` stands -10.36%; under `C/C=C(\C)CN1C[C@H](NC(=O)c2cc[nH]c2C)[C@@H](C2CC2)C1`, -10.95%.
As to `CC(C)CCN1C[C@H]2C[C@H](C(=O)N3CCCC3)[C@@H](C1)O2.O=C(O)C(F)(F)F`, the “Percent Effect” value amounted to 103.2%.
As for `CC1=N[C@@]2(CC[C@@H]3CN(CC4CC4)C[C@@H]32)C(=O)N1CC1CC1.O=C(O)C(F)(F)F`, the figure is 106.2%; as for `O=C(O)C(F)(F)F.O=C(O)C(F)(F)F.O=C1[C@@H]2CCN(C3CCOCC3)C[C@@H]2OCCN1Cc1cccnc1`, 1.497%.
As for `CS(=O)(=O)N1C[C@@H]2COC[C@]2(COCC(=O)N2CCCC2)C1`, the figure is 114.9%; as for `CC(C)CCN1CC2(CCN(C(=O)C3(C)CCCCO3)CC2)OC1=O` (centres undefined), -6.368%.
As for `CC(=O)NC1CCCN(C(=O)c2ccc(Br)cc2O)C1` (centres undefined), the figure is -3.443%.
For the molecule `CC(C)(C)C(=O)N1CC[C@H]2NC(=O)N(c3ccc(F)cc3)C(=O)[C@H]21`, the “Percent Effect” value is -4.362%.
Under `CN(CC1CCCCO1)S(=O)(=O)c1cccc(C(=O)N2CCOCC2)c1` (centres undefined) stands 99.86%; under `O=c1cc(CN2CCCC2)nc2n1CCCN(Cc1ccoc1)C2`, 85.96%.
For `Cc1noc([C@@H]2C[C@H]3CN(C(=O)C4CCN(C)CC4)C[C@H]3O2)n1.O=C(O)C(F)(F)F`, the “Percent Effect” value was found to be 11.84%.
Under `CCOCCCn1c(NC(=O)c2cc(C)no2)nc2ccccc21` stands 106.1%; under `O=C(NC1CC1)C1CCN(Cn2nc(-c3ccccc3)oc2=O)CC1`, 10.01%.
As for `CCCS(=O)(=O)N1C[C@@H]2CN(Cc3ccco3)CCO[C@@H]2C1.O=C(O)C(F)(F)F`, the figure is 4.107%.
Under `COc1ccc(Nc2ccc(C#N)cn2)cc1N1CCCC1=O` stands -10.87%; under `CCc1nc(CN2CCCC(NCc3cnn(C(C)(C)C)c3)C2)no1` (centres undefined), -2.673%; under `Cc1cccc(C2CCCN2C(=O)CCS(C)(=O)=O)c1C` (centres undefined), -5.02%.
Take `O=C(NCCc1ccccc1)C1CCCN(c2ccc3nncn3n2)C1` (centres undefined): the “Percent Effect” value is 7.633%.
For `CCn1nc(CC(C)C)cc1C(=O)NCCCN1CCOCC1`, the “Percent Effect” value is given as 125.1%.
As for `CNC(=O)c1csc(-c2ccoc2)n1`, the figure is 6.478%; as for `COCCO[C@@H]1CCN(C(=O)c2ccc(C)o2)[C@@H]1Cc1cnn(C)c1`, -2.237%.
As for `COc1ccc(N2CCN(C(=O)CCn3nnnc3C)CC2(C)C)cc1`, the figure is 5.117%; as for `Cc1cnn(CCNCc2nccn2Cc2ccccc2)c1`, 6.467%; as for `CC(C)Cn1cncc1Cn1cccc(C(F)(F)F)c1=O`, 13.38%.
As for `COCCCNC(=O)Nc1cc(-c2ccccc2C)nn1CCO`, the figure is -5.534%; as for `CC(C)CNC(=O)Cn1cc(C(N)=O)c(-c2ccccc2)n1`, 7.305%.
Take `COc1ccc(C(=O)N2CCC(Nc3ccc(C)nn3)CC2)c(F)c1`: the “Percent Effect” value is recorded as -2.664%.
As for `Cc1ccc(CN2CCc3onc(C(=O)NCCN(C)C)c3C2)o1.O=C(O)C(F)(F)F.O=C(O)C(F)(F)F`, the figure is 74.07%.
Under `O=C(NC1CCCc2nc(N3CCOCC3)ncc21)C1CCCC1` (centres undefined) stands 122.7%; under `COC[C@@H]1CC[C@H]2[C@H](CCN2S(=O)(=O)c2ccc(OC)cc2)O1`, -8.82%; under `N#Cc1cc2c(=O)n(CC(O)Cc3ccccc3)ccc2[nH]c1=O` (centres undefined), -6.856%.
As for `O=C(c1cc(C2CCCCN2CCO)n[nH]1)N1CCOCC1.O=CO` (centres undefined), the figure is 127.4%; as for `O=C(c1cc(=O)[nH]c(=O)[nH]1)N1CCCCC1c1ccc(F)cc1` (centres undefined), -19.12%.
`COCCN(Cc1cnn(C)c1)c1nc(C)nc2sccc12`: the “Percent Effect” value is reported as 10.56%.
Under `CC(C)N(C)S(=O)(=O)N(Cc1cccs1)CC1CCCO1` (centres undefined) stands 1.212%; under `Cc1ccc(CS(=O)(=O)NCc2ccco2)cc1`, 3.7%.
For `CCCNC(=O)C1CCCN(c2ccc3nncn3n2)C1` (centres undefined), the “Percent Effect” value was found to be 106.8%.
Under `COCc1noc(C2(c3ccc(F)cc3)CC2)n1` stands 1.348%; under `O=C(O)C(F)(F)F.O=C(c1cnccn1)N1CCO[C@H]2[C@H](OCc3cccnc3)CC[C@@H]21`, -4.658%.
Under `Cc1ccccc1C(Nc1ncnc2c1CCNC2)c1ccccc1` (centres undefined) stands 93.65%; under `CCc1nc(Cn2c(=O)n(CC)c3ccccc32)no1`, -6.157%; under `COc1ccccc1CNC(=O)N1CCCC(c2nncn2C)C1` (centres undefined), -1.227%.
Under `COc1c(CNC2(c3noc(C)n3)CCC2)c(C)nn1C.Cl` stands -0.07917%.
Consider `Cc1cccc(NCC(=O)NC2(C#N)CCCC2)c1C(=O)N1CCCC1`, for which the “Percent Effect” value is -22.31%.
